Three compounds from PubChem BioAssay AID493231 (Broad Institute, 2011) can be followed below.

For the experiment, the target named is Acyl-homoserine lactone acylase PvdQ (Pseudomonas aeruginosa (strain ATCC 15692 / DSM 22644 / CIP 104116 / JCM 14847 / LMG 12228 / 1C / PRS 101 / PAO1)) (UniProt Q9I194). The experiment in a line: PvdQ acylase enzyme activity blockers – biochemical, fluorescence, plate reader and imaging, cherry-picks, dose response (AID 493231).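 Note: more negative values mean stronger inhibition of the acylase.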 The settings on record: purified PvdQ acylase, fluorogenic substrate; series mostly up to 10 µM.

Potency and affinity values are given separately. Calls of active or inactive are those of the source. Entries that show only a call come without a potency. The rule behind the calls is not given here.

Chain of Acyl-homoserine lactone acylase PvdQ (Pseudomonas aeruginosa (strain ATCC 15692 / DSM 22644 / CIP 104116 / JCM 14847 / LMG 12228 / 1C / PRS 101 / PAO1)) (Q9I194 whole entry, looked up): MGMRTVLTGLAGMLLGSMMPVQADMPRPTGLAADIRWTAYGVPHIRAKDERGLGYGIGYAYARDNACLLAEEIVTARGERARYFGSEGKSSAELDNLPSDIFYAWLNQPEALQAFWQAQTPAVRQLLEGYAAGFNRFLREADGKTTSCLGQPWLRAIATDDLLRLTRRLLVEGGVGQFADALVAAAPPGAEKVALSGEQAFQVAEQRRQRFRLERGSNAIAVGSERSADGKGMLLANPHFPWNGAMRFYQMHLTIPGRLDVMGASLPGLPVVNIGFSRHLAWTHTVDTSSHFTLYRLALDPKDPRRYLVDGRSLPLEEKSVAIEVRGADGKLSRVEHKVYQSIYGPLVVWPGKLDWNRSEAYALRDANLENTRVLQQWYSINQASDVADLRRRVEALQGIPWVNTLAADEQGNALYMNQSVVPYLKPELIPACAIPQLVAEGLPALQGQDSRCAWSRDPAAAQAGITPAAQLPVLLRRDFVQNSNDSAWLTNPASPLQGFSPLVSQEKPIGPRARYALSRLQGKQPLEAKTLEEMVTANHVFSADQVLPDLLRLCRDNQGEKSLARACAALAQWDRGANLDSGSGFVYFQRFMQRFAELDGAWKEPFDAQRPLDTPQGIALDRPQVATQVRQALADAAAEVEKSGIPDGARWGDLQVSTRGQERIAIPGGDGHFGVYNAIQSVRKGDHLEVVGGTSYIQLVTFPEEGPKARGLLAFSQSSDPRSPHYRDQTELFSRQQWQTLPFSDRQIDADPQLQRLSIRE

On to `CC1(C)CC2(CCO1)NCCN1C(=O)CSC12` (stereo not drawn), for which the outcome was inactive. As to `Cc1cc(N(CCCl)CCCl)ccc1C=NNC(=O)c1cccnc1`, the call was inactive.

`O=[N+]([O-])c1ccc2c(c1)Cc1cc(O)ccc1-2`: the outcome was inactive.
